Test results published in paper PMC11006913.

What was measured:
Assay in all cases: PBM; 200 nM protein, PBS
Settings in all cases: dsDNA, one strand shown
SHOX [1] = biological target: SHOX (Homo sapiens, UniProt O15266 103-189)
SHOX [2] = biological target: SHOX (Homo sapiens, UniProt O15266 103-189, R173C)
HOXD13 [3] = biological target: HOXD13 (Homo sapiens, UniProt P35453 263-343, T313R)
HOXD13 [4] = biological target: HOXD13 (Homo sapiens, UniProt P35453 263-343)
HOXD13 [5] = biological target: HOXD13 (Homo sapiens, UniProt P35453 263-343, T313A)
VAX1 [6] = biological target: VAX1 (Homo sapiens, UniProt Q5SQQ9 86-172)
VAX1 [7] = biological target: VAX1 (Homo sapiens, UniProt Q5SQQ9 86-172, T142I)
VAX1 [8] = biological target: VAX1 (Homo sapiens, UniProt Q5SQQ9 86-172, K157R)
CRX [9] = biological target: CRX (Homo sapiens, UniProt O43186 26-111)
NKX3-2 [10] = biological target: NKX3-2 (Homo sapiens, UniProt P78367 192-278, P234S)
NKX3-2 [11] = biological target: NKX3-2 (Homo sapiens, UniProt P78367 192-278)
CRX [12] = biological target: CRX (Homo sapiens, UniProt O43186 26-111, R41L)
Sequence of CRX (Homo sapiens, UniProt O43186 26-111, R41L) (O43186 26-111 R41L): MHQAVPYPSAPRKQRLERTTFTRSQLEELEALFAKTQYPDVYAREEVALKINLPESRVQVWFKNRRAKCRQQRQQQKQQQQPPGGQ

Sequence of SHOX (Homo sapiens, UniProt O15266 103-189) (O15266 103-189): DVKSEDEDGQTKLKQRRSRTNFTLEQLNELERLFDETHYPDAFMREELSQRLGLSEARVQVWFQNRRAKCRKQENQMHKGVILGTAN
Sequence of SHOX (Homo sapiens, UniProt O15266 103-189, R173C) (O15266 103-189 R173C): as the sequence (O15266 103-189) above, with R71C counted along it
Sequence of VAX1 (Homo sapiens, UniProt Q5SQQ9 86-172, T142I) (Q5SQQ9 86-172 T142I): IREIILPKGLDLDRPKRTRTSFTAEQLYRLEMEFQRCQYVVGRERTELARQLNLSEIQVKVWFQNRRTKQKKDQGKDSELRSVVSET
Sequence of VAX1 (Homo sapiens, UniProt Q5SQQ9 86-172, K157R) (Q5SQQ9 86-172 K157R): as the sequence (Q5SQQ9 86-172 T142I) above, with I57T, K72R counted along it
Sequence of VAX1 (Homo sapiens, UniProt Q5SQQ9 86-172) (Q5SQQ9 86-172): as the sequence (Q5SQQ9 86-172 T142I) above, with I57T counted along it
Sequence of CRX (Homo sapiens, UniProt O43186 26-111) (O43186 26-111): as the sequence (O43186 26-111 R41L) above, with L16R counted along it
Sequence of HOXD13 (Homo sapiens, UniProt P35453 263-343, T313R) (P35453 263-343 T313R): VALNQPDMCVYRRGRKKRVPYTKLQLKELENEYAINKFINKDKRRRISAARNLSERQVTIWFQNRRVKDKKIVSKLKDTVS
Sequence of HOXD13 (Homo sapiens, UniProt P35453 263-343) (P35453 263-343): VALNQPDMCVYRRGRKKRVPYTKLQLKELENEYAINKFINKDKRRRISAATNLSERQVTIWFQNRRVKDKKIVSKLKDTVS
Sequence of HOXD13 (Homo sapiens, UniProt P35453 263-343, T313A) (P35453 263-343 T313A): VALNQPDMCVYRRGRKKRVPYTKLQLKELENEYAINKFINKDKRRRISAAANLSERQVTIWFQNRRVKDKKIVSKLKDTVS
Sequence of NKX3-2 (Homo sapiens, UniProt P78367 192-278, P234S) (P78367 192-278 P234S): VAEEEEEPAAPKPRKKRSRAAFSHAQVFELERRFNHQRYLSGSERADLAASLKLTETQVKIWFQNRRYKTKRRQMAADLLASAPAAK
Sequence of NKX3-2 (Homo sapiens, UniProt P78367 192-278) (P78367 192-278): as the sequence (P78367 192-278 P234S) above, with S43P counted along it

GCCCAAGC
binding signal (SHOX [1]): 7.26 upbm affinity estimate (log intensity, higher = more binding, comparable within an allelic series)
binding signal (SHOX [2]): 7.23 upbm affinity estimate (log intensity, higher = more binding, comparable within an allelic series)

CCGCGGCC
binding signal (SHOX [1]): 7.18 upbm affinity estimate (log intensity, higher = more binding, comparable within an allelic series)
binding signal (SHOX [2]): 7.17 upbm affinity estimate (log intensity, higher = more binding, comparable within an allelic series)

GGCTGGCA
binding signal (SHOX [1]): 7.2 upbm affinity estimate (log intensity, higher = more binding, comparable within an allelic series)
binding signal (SHOX [2]): 7.13 upbm affinity estimate (log intensity, higher = more binding, comparable within an allelic series)

AGCCGCCG
binding signal (SHOX [1]): 7.12 upbm affinity estimate (log intensity, higher = more binding, comparable within an allelic series)
binding signal (HOXD13 [3]): 9.48 upbm affinity estimate (log intensity, higher = more binding, comparable within an allelic series)
binding signal (SHOX [2]): 7.19 upbm affinity estimate (log intensity, higher = more binding, comparable within an allelic series)
binding signal (HOXD13 [4]): 9.52 upbm affinity estimate (log intensity, higher = more binding, comparable within an allelic series)
binding signal (HOXD13 [5]): 9.57 upbm affinity estimate (log intensity, higher = more binding, comparable within an allelic series)

GGCCAGAC
binding signal (SHOX [1]): 7.3 upbm affinity estimate (log intensity, higher = more binding, comparable within an allelic series)
binding signal (SHOX [2]): 7.26 upbm affinity estimate (log intensity, higher = more binding, comparable within an allelic series)

CCGTGGCC
binding signal (SHOX [1]): 7.18 upbm affinity estimate (log intensity, higher = more binding, comparable within an allelic series)
binding signal (SHOX [2]): 7.22 upbm affinity estimate (log intensity, higher = more binding, comparable within an allelic series)

CCCCGAAC
binding signal (SHOX [1]): 7.23 upbm affinity estimate (log intensity, higher = more binding, comparable within an allelic series)
binding signal (SHOX [2]): 7.26 upbm affinity estimate (log intensity, higher = more binding, comparable within an allelic series)

GCCTGCCA
binding signal (SHOX [1]): 7.25 upbm affinity estimate (log intensity, higher = more binding, comparable within an allelic series)
binding signal (SHOX [2]): 7.26 upbm affinity estimate (log intensity, higher = more binding, comparable within an allelic series)

CCCCTTCC
binding signal (SHOX [1]): 7.19 upbm affinity estimate (log intensity, higher = more binding, comparable within an allelic series)
binding signal (SHOX [2]): 7.03 upbm affinity estimate (log intensity, higher = more binding, comparable within an allelic series)

CCAAGGAG
binding signal (SHOX [1]): 7.32 upbm affinity estimate (log intensity, higher = more binding, comparable within an allelic series)
binding signal (SHOX [2]): 7.21 upbm affinity estimate (log intensity, higher = more binding, comparable within an allelic series)

GCCTATTA
binding signal (SHOX [1]): 10.8 upbm affinity estimate (log intensity, higher = more binding, comparable within an allelic series)
binding signal (SHOX [2]): 8.45 upbm affinity estimate (log intensity, higher = more binding, comparable within an allelic series)

CCGAGGGA
binding signal (SHOX [1]): 7.05 upbm affinity estimate (log intensity, higher = more binding, comparable within an allelic series)
binding signal (SHOX [2]): 7.2 upbm affinity estimate (log intensity, higher = more binding, comparable within an allelic series)
binding signal (VAX1 [6]): 7.35 upbm affinity estimate (log intensity, higher = more binding, comparable within an allelic series)
binding signal (VAX1 [7]): 7.23 upbm affinity estimate (log intensity, higher = more binding, comparable within an allelic series)
binding signal (VAX1 [8]): 7.35 upbm affinity estimate (log intensity, higher = more binding, comparable within an allelic series)

CAATCTTC
binding signal (SHOX [1]): 7.99 upbm affinity estimate (log intensity, higher = more binding, comparable within an allelic series)
binding signal (SHOX [2]): 7.51 upbm affinity estimate (log intensity, higher = more binding, comparable within an allelic series)

GCCGGGGA
binding signal (SHOX [1]): 7.02 upbm affinity estimate (log intensity, higher = more binding, comparable within an allelic series)
binding signal (SHOX [2]): 7.11 upbm affinity estimate (log intensity, higher = more binding, comparable within an allelic series)

AATTAGGC
binding signal (SHOX [1]): 11.6 upbm affinity estimate (log intensity, higher = more binding, comparable within an allelic series)
binding signal (SHOX [2]): 9.07 upbm affinity estimate (log intensity, higher = more binding, comparable within an allelic series)

TAACCTTA
binding signal (CRX [9]): 9.78 upbm affinity estimate (log intensity, higher = more binding, comparable within an allelic series)

CGCTACCC
binding signal (SHOX [1]): 7.24 upbm affinity estimate (log intensity, higher = more binding, comparable within an allelic series)
binding signal (SHOX [2]): 7.33 upbm affinity estimate (log intensity, higher = more binding, comparable within an allelic series)

TCGCGCGA
binding signal (SHOX [1]): 7.38 upbm affinity estimate (log intensity, higher = more binding, comparable within an allelic series)
binding signal (SHOX [2]): 7.28 upbm affinity estimate (log intensity, higher = more binding, comparable within an allelic series)

CGGGGCCA
binding signal (SHOX [1]): 6.97 upbm affinity estimate (log intensity, higher = more binding, comparable within an allelic series)
binding signal (SHOX [2]): 7.1 upbm affinity estimate (log intensity, higher = more binding, comparable within an allelic series)

CGGTTGCC
binding signal (SHOX [1]): 7.18 upbm affinity estimate (log intensity, higher = more binding, comparable within an allelic series)
binding signal (SHOX [2]): 7.25 upbm affinity estimate (log intensity, higher = more binding, comparable within an allelic series)

ATTACCTA
binding signal (SHOX [1]): 9.59 upbm affinity estimate (log intensity, higher = more binding, comparable within an allelic series)
binding signal (NKX3-2 [10]): 11.2 upbm affinity estimate (log intensity, higher = more binding, comparable within an allelic series)
binding signal (NKX3-2 [11]): 11.2 upbm affinity estimate (log intensity, higher = more binding, comparable within an allelic series)

AGGGAAAC
binding signal (SHOX [1]): 7.15 upbm affinity estimate (log intensity, higher = more binding, comparable within an allelic series)
binding signal (SHOX [2]): 7.22 upbm affinity estimate (log intensity, higher = more binding, comparable within an allelic series)

CCGGATGC
binding signal (SHOX [1]): 6.64 upbm affinity estimate (log intensity, higher = more binding, comparable within an allelic series)
binding signal (SHOX [2]): 7.08 upbm affinity estimate (log intensity, higher = more binding, comparable within an allelic series)
binding signal (VAX1 [6]): 6.72 upbm affinity estimate (log intensity, higher = more binding, comparable within an allelic series)
binding signal (VAX1 [7]): 6.89 upbm affinity estimate (log intensity, higher = more binding, comparable within an allelic series)
binding signal (VAX1 [8]): 6.77 upbm affinity estimate (log intensity, higher = more binding, comparable within an allelic series)

ACCCGCCC
binding signal (SHOX [1]): 7.27 upbm affinity estimate (log intensity, higher = more binding, comparable within an allelic series)
binding signal (SHOX [2]): 7.22 upbm affinity estimate (log intensity, higher = more binding, comparable within an allelic series)

CTCCGCCA
binding signal (SHOX [1]): 7.21 upbm affinity estimate (log intensity, higher = more binding, comparable within an allelic series)
binding signal (SHOX [2]): 7.21 upbm affinity estimate (log intensity, higher = more binding, comparable within an allelic series)

GCTAATAC
binding signal (SHOX [1]): 9.1 upbm affinity estimate (log intensity, higher = more binding, comparable within an allelic series)
binding signal (CRX [12]): 10.9 upbm affinity estimate (log intensity, higher = more binding, comparable within an allelic series)

CCAGAGGC
binding signal (SHOX [1]): 7.17 upbm affinity estimate (log intensity, higher = more binding, comparable within an allelic series)
binding signal (SHOX [2]): 7.18 upbm affinity estimate (log intensity, higher = more binding, comparable within an allelic series)

CCCAGCGA
binding signal (SHOX [1]): 7.15 upbm affinity estimate (log intensity, higher = more binding, comparable within an allelic series)
binding signal (SHOX [2]): 7.2 upbm affinity estimate (log intensity, higher = more binding, comparable within an allelic series)

GCATTACC
binding signal (SHOX [1]): 8.63 upbm affinity estimate (log intensity, higher = more binding, comparable within an allelic series)
binding signal (SHOX [2]): 7.62 upbm affinity estimate (log intensity, higher = more binding, comparable within an allelic series)
